Experimental data taken from PubChem BioAssay (Tox21).
Results filed as inconclusive are left out. The source made the active and inactive calls. Unless noted, the call rests on the fitted dose curve; in most records, active means well fitted curve in the direction sought with a large enough effect in the repeat runs; inconclusive means weak or mixed curves; inactive means no such curve, though single readings can be large; an effect the other way counts as inactive or inconclusive.

Legend:
[1] = qHTS assay for small molecule agonists of the p53 signaling pathway (AID 651631; calls by dose curve; further: nearly all actives have a fitted effect of over 15% in size)
Summary of the method: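 p53RE-bla HCT-116 cells; compounds 16 h, 37 °C; LiveBLAzer B/G FRET substrate 2 h RT; fluorescence intensity read-out, qHTS format.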

[2] = qHTS assay for small molecules that induce genotoxicity in human embryonic kidney cells expressing luciferase-tagged ATAD5 (AID 651632); further: nearly all actives have a fitted effect of over 15% in size
Summary of the method: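 Genotoxicity read-out via ATAD5-luciferase: HEK293T cells, 16 hr compound incubation at 37C, Amplite detection.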

[3] = qHTS assay for small molecule agonists of the p53 signaling pathway - cell viability (AID 651633; calls by dose curve;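 further: p53RE-bla HCT reporter cells with a stable beta-lactamase p53 reporter; series mostly up to about 83 µM; nearly all actives have a fitted effect of over 30% in size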)
Summary of the method: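 p53RE-bla cells, seeded at 4,000 per well and rested 5 h at 37 C/5% CO2, received compounds in DMSO for 16 h at 37 C. CellTiter-Glo was then added, and luminescence was read after 30 min at room temperature to gauge cytotoxicity.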

[4] = qHTS assay for small molecules that induce genotoxicity in human embryonic kidney cells expressing luciferase-tagged ATAD5 - cell viability (AID 651634; calls by dose curve; further: nearly all actives have a fitted effect of over 25% in size)
Summary of the method: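 Live-cell protease activity (CellTiter-Fluor, fluorescence) indicates viability. HEK293T cells with luciferase-tagged ATAD5; 15.5 hr compound treatment at 37C.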

[5] = qHTS assay for small molecule disruptors of the mitochondrial membrane potential - cell viability (AID 720634; calls by dose curve;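 further: human HepG2 liver cancer cells; series mostly up to about 83 µM; nearly all actives have a fitted effect of over 20% in size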)
Summary of the method: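 Human hepatoma HepG2 cells were treated for 1 hr with test chemicals, then given m-MPI dye and CellTiter-Glo. Cell viability reflects luminescence proportional to cellular ATP.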

[6] = qHTS assay for small molecule disruptors of the mitochondrial membrane potential (AID 720635)
Summary of the method: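 HepG2 cells (2,000/well) attached overnight at 37C, then took compound for 1 hr at 37C, 5% CO2. Mito-MPS dye was added for 30 min; fluorescence was read at 490/535 nm (monomers) and 540/590 nm (aggregates).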

[7] = qHTS assay to test for compound auto fluorescence at 535 nm (green) in HepG2 cells (AID 720675)
[8] = qHTS assay to test for compound auto fluorescence at 460 nm (blue) in HEK293 cells (AID 720678)
Summary of the method: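 Cells were seeded and left to adhere for 4-5 hr at 37C. Compounds were then pin-transferred. After an overnight incubation at 37C under 5% CO2, intrinsic fluorescence at 405/460 nm was measured and referenced to triamterene.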

[9] = qHTS assay to test for compound auto fluorescence at 590 nm (red) in HEK293 cells (AID 720679)
Summary of the method: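 Each well held 2,000 HEK293 cells in medium containing 10% dialyzed FBS. Following 4-5 hr attachment at 37C, 23 nL test compound or DMSO was added; plates sat overnight, and red fluorescence (540/590nm) was recorded.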

[10] = qHTS assay to test for compound auto fluorescence at 535 nm (green) in HEK293 cells (AID 720680)
[11] = qHTS assay to test for compound auto fluorescence at 460 nm (blue) in HEK293 cell free culture (AID 720681)
Summary of the method: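 Test compounds were pinned into cell-free culture medium (DMEM with 10% FBS) and fluorescence was read directly at Ex/Em 405/460 nm. Signals were expressed as fluorescence equivalents of triamterene, with DMSO vehicle as control.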

[12] = qHTS assay to test for compound auto fluorescence at 590 nm (red) in HEK293 cell free culture (AID 720683)
Summary of the method: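 Tox21 10K library compounds were pinned into cell-free DMEM with 10% FBS and fluorescence was read at excitation 540 nm. Activity is expressed as Rose Bengal sodium equivalency.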

[13] = qHTS assay to test for compound auto fluorescence at 590 nm (red) in HepG2 cell free culture (AID 720684)
Summary of the method: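 Measured in medium alone (MEM containing 10% FBS) following pintool addition of compound; emission at 590 nm with 540 nm excitation, referenced to Rose Bengal sodium.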

[14] = qHTS assay to test for compound auto fluorescence at 460 nm (blue) in HepG2 cell free culture (AID 720685)
Summary of the method: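 Compound (23 nL) or DMSO pinned into cell-free MEM with 10% FBS; blue fluorescence read at 405/460 nm excitation/emission, expressed as auto-fluorescence equivalency to triamterene.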

[15] = qHTS assay to test for compound auto fluorescence at 535 nm (green) in HepG2 cell free culture (AID 720686)
[16] = qHTS assay to test for compound auto fluorescence at 460 nm (blue) in HepG2 cells (AID 720687)
Summary of the method: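 Cells (2,000/well in MEM with 10% FBS) attached overnight at 37 C, then were exposed to compound or DMSO for 1 hr at 37 C, 5% CO2. Fluorescence read at Ex/Em 405/460 nm, expressed as triamterene-equivalent signal.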

[17] = target: Glucocorticoid receptor (Homo sapiens) (UniProt P04150); assay: qHTS assay to identify small molecule agonists of the glucocorticoid receptor (GR) signaling pathway (AID 720691; active means well fitted activation curve with a large enough effect in the signal ratio in the repeat runs, not every such curve was filed as active; the % refers to the signal ratio)
Glucocorticoid receptor (Homo sapiens), sequence (P04150 whole entry, looked up): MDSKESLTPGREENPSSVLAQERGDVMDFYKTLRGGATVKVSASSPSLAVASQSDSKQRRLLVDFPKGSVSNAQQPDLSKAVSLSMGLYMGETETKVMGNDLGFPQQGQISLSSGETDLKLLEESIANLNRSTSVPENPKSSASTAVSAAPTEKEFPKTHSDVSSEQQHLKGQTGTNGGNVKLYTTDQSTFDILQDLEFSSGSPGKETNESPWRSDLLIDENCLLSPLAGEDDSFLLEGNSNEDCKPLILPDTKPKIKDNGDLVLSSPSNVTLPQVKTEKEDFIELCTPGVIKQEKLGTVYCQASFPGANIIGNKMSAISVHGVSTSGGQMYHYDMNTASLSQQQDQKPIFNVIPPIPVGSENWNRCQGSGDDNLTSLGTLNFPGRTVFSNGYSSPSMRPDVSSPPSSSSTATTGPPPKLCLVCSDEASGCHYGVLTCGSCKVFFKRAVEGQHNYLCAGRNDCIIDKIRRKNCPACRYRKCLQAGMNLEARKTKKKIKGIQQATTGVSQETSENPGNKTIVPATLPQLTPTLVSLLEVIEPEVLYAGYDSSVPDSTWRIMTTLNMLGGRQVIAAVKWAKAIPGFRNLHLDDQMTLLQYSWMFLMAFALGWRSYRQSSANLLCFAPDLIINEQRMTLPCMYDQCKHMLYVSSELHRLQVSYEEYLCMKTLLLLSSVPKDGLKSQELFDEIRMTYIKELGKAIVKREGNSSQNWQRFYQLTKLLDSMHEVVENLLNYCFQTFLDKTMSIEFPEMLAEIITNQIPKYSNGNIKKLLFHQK
Summary of the method: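 Beta-lactamase reporter activity, read as fluorescence intensity, was measured in GR-bla HeLa cells exposed to compounds for 18 h at 37 C and then loaded with LiveBLAzer B/G FRET substrate for 2 h at room temperature.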

[18] = target: Glucocorticoid receptor (Homo sapiens) (UniProt P04150); assay: qHTS assay to identify small molecule antagonists of the glucocorticoid receptor (GR) signaling pathway (AID 720692; active means well fitted inhibition curve with a large enough effect in the signal ratio in the repeat runs, not every such curve was filed as active; the % refers to the signal ratio)
Summary of the method: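 Fluorescence from cleaved LiveBLAzer B/G FRET substrate reports GRE-driven beta-lactamase in HeLa cells; compounds are tested against 5 nM dexamethasone (final) over 18 h at 37 C, substrate incubation 2 h at room temperature.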

[19] = qHTS assay to test for compound auto fluorescence at 590 nm (red) in HepG2 cells (AID 720674)
Summary of the method: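 Intrinsic compound fluorescence in the red window (Ex/Em 540/590 nm) is measured in attached HepG2 cells exposed for 1 hr, DMSO vehicle as baseline, benchmarked to Rose Bengal sodium.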

[20] = qHTS assay to test for compound auto fluorescence at 535 nm (green) in HEK293 cell free culture (AID 720682)
Summary of the method: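 Cell-free medium (DMEM, 10% FBS) receives compound or DMSO by pintool. Plate read directly at Ex 485/Em 535 nm. Signal converted to fluorescein equivalency.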
On the % scale 0 is the no-effect control and ±100 the full control effect.

O=C1C(CCS(=O)c2ccccc2)C(=O)N(c2ccccc2)N1c1ccccc1 (configuration not stated)
inactive: Potency [1] | Potency [2] | Potency [3] | Potency [4] | Potency [5] | Potency [6] | fluorescence, % of fluorescein control [7] -0.114% [at 18.6 µM] | fluorescence, % of triamterene [8] -0.0077% [at 18.6 µM] | fluorescence, % of fluorescent control [9] 0.179% [at 18.6 µM] | fluorescence, % of fluorescein [10] -0.11% [at 18.6 µM] | fluorescence, % of fluorescent control [11] 0.0823% [at 18.6 µM] | fluorescence, % of fluorescent control [12] 0.107% [at 18.6 µM] | fluorescence, % of Rose Bengal [13] -0.0469% [at 18.6 µM] | fluorescence, % of fluorescent control [14] -0.0192% [at 18.6 µM] | fluorescence, % of fluorescein control [15] -0.0165% [at 18.6 µM] | fluorescence, % of fluorescent control [16] -0.182% [at 18.6 µM] | Potency [17] | Potency [18]

OCC(CO)(CO)COCC(CO)(CO)CO
inactive: Potency [1] | Potency [2] | Potency [3] | Potency [4] | Potency [5] | outcome [19] | outcome [7] | Potency [8] | outcome [9] | outcome [10] | Potency [11] | outcome [20] | outcome [12] | outcome [13] | Potency [14] | outcome [15] | Potency [16]

CN(C)CCn1nnnc1SCC1=C(C(=O)O)N2C(=O)[C@@H](NC(=O)Cc3csc(N)n3)[C@H]2SC1
inactive: Potency [1] | Potency [2] | Potency [3] | Potency [4] | Potency [5] | Potency [6] | fluorescence, relative to Rose Bengal [19] -0.434% [at 18.6 µM] | fluorescence, % of fluorescein control [7] -0.0016% [at 18.6 µM] | fluorescence, % of fluorescent control [9] -0.137% [at 18.6 µM] | fluorescence, % of fluorescein [10] 0.129% [at 18.6 µM] | fluorescence, % of fluorescent control [11] 0.443% [at 18.6 µM] | fluorescence, % of fluorescent control [12] 0.0008% [at 18.6 µM] | fluorescence, % of fluorescent control [14] 0.31% [at 18.6 µM] | fluorescence, % of fluorescein control [15] 0.0098% [at 18.6 µM] | fluorescence, % of fluorescent control [16] 0.222% [at 18.6 µM] | Potency [17] | Potency [18]

N#CCc1ccccc1[N+](=O)[O-]
inactive: Potency [1] | Potency [2] | Potency [3] | Potency [4] | Potency [5] | Potency [6] | outcome [19] | outcome [7] | Potency [8] | outcome [9] | outcome [10] | Potency [11] | outcome [12] | outcome [13] | Potency [14] | outcome [15] | Potency [16]

O=C(O)c1ccc[n+]([O-])c1
inactive: Potency [1] | Potency [2] | Potency [3] | Potency [4] | Potency [5] | Potency [6] | outcome [19] | outcome [7] | outcome [9] | outcome [10] | Potency [11] | outcome [20] | outcome [12] | outcome [13] | Potency [14] | outcome [15] | Potency [16] | Potency [18]

Nc1cc(C(Cl)=C(Cl)Cl)c(S(N)(=O)=O)cc1S(N)(=O)=O
inactive: Potency [1] | Potency [2] | Potency [3] | Potency [4] | Potency [5] | Potency [6] | outcome [7] | Potency [8] | outcome [9] | outcome [10] | Potency [11] | outcome [20] | outcome [12] | outcome [13] | Potency [14] | outcome [15] | Potency [16] | Potency [17] | Potency [18]

C=CCSCC1Nc2cc(Cl)c(S(N)(=O)=O)cc2S(=O)(=O)N1 (configuration not stated)
inactive: Potency [1] | Potency [2] | Potency [3] | Potency [4] | Potency [5] | Potency [6] | outcome [19] | outcome [7] | Potency [8] | outcome [9] | outcome [10] | Potency [11] | outcome [20] | outcome [12] | Potency [14] | outcome [15] | Potency [16] | Potency [18]

O=C1OC(=O)c2cc([N+](=O)[O-])ccc21
inactive: Potency [1] | Potency [2] | Potency [3] | Potency [4] | Potency [5] | Potency [6] | outcome [19] | outcome [7] | Potency [8] | outcome [9] | outcome [10] | Potency [11] | outcome [20] | outcome [12] | Potency [14] | outcome [15] | Potency [16] | Potency [18]
